# Source: PubChem BioAssay (Tox21)
# “And” between values parts separate entries of the source, which are not always exact repeats. Identical values can stand only once. Records with an inconclusive call do not appear. Where a call stands in place of a potency, no number is given. Some compounds were tested as several samples or in several runs, with calls that do not always agree. The source made the active and inactive calls. Unless noted, calls come from the whole dose curve.
# Columns and labels:
# [1] = Nuclear factor erythroid 2-related factor 2/antioxidant responsive element (Nrf2/ARE) small molecule agonists: qHTS cell viability counter screen in human keratinocytes (AID 1919968; active = well fitted curve in the direction sought with a large enough effect in the repeat runs; an effect the other way counts as inactive or inconclusive; note: nearly all actives have a fitted effect of over 55% in size; note: potency is the fitted concentration of half-maximal effect)
# In short: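 Cells of the KeratinoSens line were plated at 1,500 per well and left for 5 h before compound transfer from DMSO stocks. After a 23 h incubation (37 C, 5% CO2), CellTiter-Fluor was added. Signal was taken as fluorescence intensity 1 h later.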
# [2] = Nuclear factor erythroid 2-related factor 2/antioxidant responsive element (Nrf2/ARE) small molecule agonists: luciferase reporter gene qHTS assay in human keratinocytes (AID 1919969); note: nearly all actives have a fitted effect of over 35% in size; note: potency is the fitted concentration of half-maximal effect
# [3] = molecular target: Gonadotropin-releasing hormone receptor (Homo sapiens) (UniProt P30968); assay: Human gonadotropin-releasing hormone receptor (GnRHR) small molecule agonists, calcium flux assay in GnRHR-HEK293 cells (AID 1920063); note: nearly all actives have a fitted effect of over 35% in size
# Gonadotropin-releasing hormone receptor (Homo sapiens), sequence (P30968 whole entry, looked up): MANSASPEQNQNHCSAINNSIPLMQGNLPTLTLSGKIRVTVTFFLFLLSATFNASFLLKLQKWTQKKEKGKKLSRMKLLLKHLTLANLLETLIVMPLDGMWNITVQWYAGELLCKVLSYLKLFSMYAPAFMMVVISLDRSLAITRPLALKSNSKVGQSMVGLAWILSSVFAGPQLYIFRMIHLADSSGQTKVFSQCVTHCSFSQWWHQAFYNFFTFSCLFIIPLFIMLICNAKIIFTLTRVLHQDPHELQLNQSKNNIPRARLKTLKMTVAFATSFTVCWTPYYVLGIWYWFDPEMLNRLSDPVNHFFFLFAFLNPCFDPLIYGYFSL
# In short: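 Compounds dissolved in DMSO are pin-transferred onto dye-loaded GnRHR-HEK293 cells, which were seeded 18 h before at 37 C/5% CO2. Calcium signal is read as fluorescence intensity at 1 s intervals for 3 min.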
# [4] = molecular target: KiSS-1 receptor (Homo sapiens) (UniProt Q969F8); assay: Human kisspeptin (KISS1R) small molecule agonists, calcium flux assay in KISS1R-HEK293 cells (AID 1920064; active = well fitted curve in the direction sought with a large enough effect in the repeat runs; an effect the other way counts as inactive or inconclusive)
# KiSS-1 receptor (Homo sapiens), sequence (Q969F8 whole entry, looked up): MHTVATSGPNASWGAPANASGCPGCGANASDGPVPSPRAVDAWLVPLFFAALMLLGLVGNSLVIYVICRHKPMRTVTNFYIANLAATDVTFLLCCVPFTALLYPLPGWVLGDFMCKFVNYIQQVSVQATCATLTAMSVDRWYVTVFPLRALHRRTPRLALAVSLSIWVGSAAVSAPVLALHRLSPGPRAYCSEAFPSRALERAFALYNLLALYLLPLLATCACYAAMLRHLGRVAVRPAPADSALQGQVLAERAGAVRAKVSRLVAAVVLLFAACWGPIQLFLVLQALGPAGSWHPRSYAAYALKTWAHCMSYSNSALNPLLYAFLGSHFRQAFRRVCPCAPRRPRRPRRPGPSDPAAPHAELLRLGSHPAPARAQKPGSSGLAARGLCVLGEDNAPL
# In short: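 Cell line: HEK293, stable human KISS1R. Dye loading 1 h at 37 C after 18 h culture. Read: kinetic fluorescence, 480/540 nm, 3 min at 1 s intervals.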
# [5] = G protein-coupled receptor (GPCR) small molecule agonists, calcium flux assay: HEK293 wild type cell line counter screen (AID 1920065)
# In short: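 Tox21 10K compounds, 15 concentrations each in triplicate, pin-transferred in DMSO onto dye-loaded cells; kinetic read at 480/540 nm for 3 min, 1 s intervals.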
# [6] = p53 small molecule agonists, cell-based qHTS assay with human liver microsomes (AID 1963577);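 note: p53 response element beta-lactamase reporter cells with liver microsomes plus NADPH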
# In short: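 HLM-supplemented p53RE-bla reporter assay: 16 h compound exposure at 37 C, microsomes and NADPH each 0.5 mg/mL final, read by fluorescence intensity.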
# [7] = p53 small molecule agonists, cell-based qHTS assay with rat liver microsomes (AID 1963578)
# In short: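 Quantitative HTS of the Tox21 10K library: p53RE-bla cells, rat liver microsomes plus NADPH at 0.5 mg/mL final each, 16 h at 37 C, beta-lactamase fluorescence detection.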
# [8] = p53 small molecule agonists, cell-based qHTS assay with human liver microsomes: qHTS cell viability counter screen (AID 1963579); note: nearly all actives have a fitted effect of over 45% in size; note: potency is the fitted concentration of half-maximal effect
# In short: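 Viability of p53RE-bla cells is measured as CellTiter-Glo luminescence following a 16 h, 37 C incubation with compound, liver microsomes from human donors and NADPH.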
# [9] = p53 small molecule agonists, cell-based qHTS assay: qHTS cell viability counter screen (AID 1963581); note: nearly all actives have a fitted effect of over 45% in size; note: potency is the fitted concentration of half-maximal effect
# In short: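 ATP content measured by luminescence in HCT-116 p53RE-bla cells treated 16 h at 37 C, same wells as the reporter screen.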
# [10] = cAMP Responsive Elements (CRE) small molecule agonists, cell-based qHTS assay (AID 1963590)
# In short: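 HEK 293T cells stably bearing CRE-bla were plated at 2,000 cells per well and rested 18 h. Compounds, positive controls or DMSO were added for 3 h at 37 C. LiveBLAzer B/G substrate was then loaded for 2 h at room temperature.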
# [11] = cAMP Responsive Elements (CRE) small molecule antagonists, cell-based qHTS assay (AID 1963591; active = well fitted inhibition curve with a large enough effect in the signal ratio in the repeat runs, not every such curve was filed as active; the % refers to the signal ratio)
# In short: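 First, CRE-bla HEK293T cells settled 18 h at 37 C. Next, compound and 0.25 uM final NKH477 were applied for 3 h. Last, LiveBLAzer B/G substrate was loaded for 2 h at room temperature.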
# [12] = molecular target: Beta-2 adrenergic receptor (Homo sapiens) (UniProt P07550); assay: Adrenergic beta2 receptor (ADRB2) small molecule antagonists, cell-based qHTS assay (AID 1963592); note: series mostly up to about 92 µM; nearly all actives have a fitted effect of over 50% in size
# Beta-2 adrenergic receptor (Homo sapiens), sequence (P07550 whole entry, looked up): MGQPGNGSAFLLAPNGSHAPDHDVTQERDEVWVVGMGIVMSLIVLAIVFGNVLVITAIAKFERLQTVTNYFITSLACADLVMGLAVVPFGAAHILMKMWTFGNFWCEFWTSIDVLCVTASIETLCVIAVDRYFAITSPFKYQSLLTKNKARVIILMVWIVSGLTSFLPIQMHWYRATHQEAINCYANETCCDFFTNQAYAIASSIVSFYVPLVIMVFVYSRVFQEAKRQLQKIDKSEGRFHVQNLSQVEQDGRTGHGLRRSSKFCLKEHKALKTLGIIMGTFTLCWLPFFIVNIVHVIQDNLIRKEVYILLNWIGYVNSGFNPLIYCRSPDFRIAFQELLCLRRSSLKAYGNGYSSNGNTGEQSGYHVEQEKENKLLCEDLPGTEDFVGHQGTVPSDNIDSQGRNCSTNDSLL
# In short: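 Assay format: CHO-ADRB2 cells, 18-20hr seeding at 37C/5% CO2, then compound plus 1nM isoproterenol agonist mix for 0.5hr RT. Homogeneous time-resolved fluorescence cAMP detection after 1hr, expressed as 665/615 nm ratio.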
# [13] = molecular target: Beta-2 adrenergic receptor (Homo sapiens) (UniProt P07550); assay: Adrenergic beta2 receptor (ADRB2) small molecule agonists, cell-based qHTS assay (AID 1963593);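 note: CHO cells stably overexpressing human ADRB2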
# In short: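 CHO cells stably over-expressing ADRB2 were plated overnight at 37C, then dosed with compounds plus a stimulation mix containing 100uM IBMX and 25uM Ro-20-1724 for 0.5hr at room temperature. cAMP was measured by HTRF competition, 1hr.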
# [14] = molecular target: D(2) dopamine receptor (Homo sapiens) (UniProt P14416); assay: Dopamine D2 receptor (DRD2) small molecule agonists, cell-based qHTS assay (AID 1963594); note: nearly all actives have a fitted effect of over 35% in size
# D(2) dopamine receptor (Homo sapiens), sequence (P14416 whole entry, looked up): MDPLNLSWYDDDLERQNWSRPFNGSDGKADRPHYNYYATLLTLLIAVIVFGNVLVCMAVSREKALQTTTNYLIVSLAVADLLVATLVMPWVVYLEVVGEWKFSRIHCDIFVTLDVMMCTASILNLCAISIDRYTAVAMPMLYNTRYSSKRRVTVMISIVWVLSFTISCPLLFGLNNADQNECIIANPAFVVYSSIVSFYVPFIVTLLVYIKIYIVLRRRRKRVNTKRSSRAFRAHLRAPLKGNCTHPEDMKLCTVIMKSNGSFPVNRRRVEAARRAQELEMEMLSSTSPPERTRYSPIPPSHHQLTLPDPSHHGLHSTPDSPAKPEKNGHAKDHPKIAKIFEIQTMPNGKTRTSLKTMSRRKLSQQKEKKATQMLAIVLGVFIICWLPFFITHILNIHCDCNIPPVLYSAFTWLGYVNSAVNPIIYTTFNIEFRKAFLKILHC
# In short: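 HEK293 cells stably expressing DRD2 were cultured 24 h at 37 C, then given Ro20-1724 (0.1 mM final) and compounds for 10 min at room temperature. NKH477 (200nM) was then added for 30 min. cAMP was read by HTRF.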
# [15] = molecular target: D(2) dopamine receptor (Homo sapiens) (UniProt P14416); assay: Dopamine D2 receptor (DRD2) small molecule antagonists, cell-based qHTS assay (AID 1963595; active = well fitted inhibition curve with a large enough effect in the signal ratio in the repeat runs, with a control signal flat; the % refers to the signal ratio; note: potency is the fitted concentration of half-maximal effect)
# In short: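 Cells were plated and grown for 24 h at 37 °C. Ro20-1724 (0.1 mM final) went in first, then compound for 10 min. NKH477 (200 nM) with quinpirole (12 nM) followed for 30 min at RT, then HTRF detection reagents for 1 h.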
# [16] = molecular target: 5-hydroxytryptamine receptor 2A (Homo sapiens) (UniProt P28223); assay: 5-hydroxytryptamine receptor 2A (HTR2A) small molecule antagonists, cell-based qHTS assay (AID 1963586); note: nearly all actives have a fitted effect of over 45% in size; note: potency is the fitted concentration of half-maximal effect
# 5-hydroxytryptamine receptor 2A (Homo sapiens), sequence (P28223 whole entry, looked up): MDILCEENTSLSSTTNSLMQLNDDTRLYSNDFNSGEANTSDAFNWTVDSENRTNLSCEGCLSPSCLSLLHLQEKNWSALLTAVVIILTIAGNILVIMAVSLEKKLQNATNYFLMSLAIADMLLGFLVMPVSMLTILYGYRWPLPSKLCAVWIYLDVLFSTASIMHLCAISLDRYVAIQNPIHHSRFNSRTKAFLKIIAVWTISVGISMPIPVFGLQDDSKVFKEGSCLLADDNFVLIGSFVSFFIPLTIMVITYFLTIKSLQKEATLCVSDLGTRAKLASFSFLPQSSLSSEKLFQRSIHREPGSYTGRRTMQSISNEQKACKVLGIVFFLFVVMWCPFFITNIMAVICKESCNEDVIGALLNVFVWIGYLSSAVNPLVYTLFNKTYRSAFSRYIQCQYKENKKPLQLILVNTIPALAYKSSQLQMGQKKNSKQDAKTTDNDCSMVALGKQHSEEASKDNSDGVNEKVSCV
# In short: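 CHO cells stably expressing human HTR2A were plated for 18 h at 37 C, then loaded with calcium dye for 1 h. Compounds were preincubated 5 min at room temperature before DOI (4 nM solution) was added. Kinetic fluorescence was read for 3 min.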
# [17] = molecular target: 5-hydroxytryptamine receptor 2A (Homo sapiens) (UniProt P28223); assay: 5-hydroxytryptamine receptor 2A (HTR2A) small molecule agonists, cell-based qHTS assay (AID 1963587); note: nearly all actives have a fitted effect of over 30% in size
# In short: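 HTR2A-CHO cells, plated 18 h at 37 C/5% CO2, dye-loaded 1 h at 37 C; compounds in DMSO added by pin tool (agonist mode). Intracellular calcium flux read as kinetic fluorescence on FDSS over 2 min at 1 s intervals.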
# [18] = molecular target: Muscarinic acetylcholine receptor M1 (Homo sapiens) (UniProt P11229); assay: Cholinergic receptor muscarinic 1 (CHRM1) small molecule antagonists, cell-based qHTS assay (AID 1963588); note: nearly all actives have a fitted effect of over 40% in size; note: potency is the fitted concentration of half-maximal effect
# Muscarinic acetylcholine receptor M1 (Homo sapiens), sequence (P11229 whole entry, looked up): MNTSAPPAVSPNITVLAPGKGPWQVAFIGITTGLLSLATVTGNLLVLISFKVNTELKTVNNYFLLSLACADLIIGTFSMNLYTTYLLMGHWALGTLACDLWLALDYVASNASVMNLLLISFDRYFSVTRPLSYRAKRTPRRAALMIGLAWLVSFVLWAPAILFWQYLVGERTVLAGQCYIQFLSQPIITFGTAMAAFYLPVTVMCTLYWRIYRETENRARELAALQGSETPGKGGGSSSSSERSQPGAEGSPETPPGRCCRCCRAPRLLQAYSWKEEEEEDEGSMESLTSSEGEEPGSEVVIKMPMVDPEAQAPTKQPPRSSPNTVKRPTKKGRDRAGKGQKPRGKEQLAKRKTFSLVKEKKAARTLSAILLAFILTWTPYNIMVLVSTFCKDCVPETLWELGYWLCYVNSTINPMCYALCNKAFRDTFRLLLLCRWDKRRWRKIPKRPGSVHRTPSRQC
# In short: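 Compounds were tested at 15 concentrations in three independent runs. Dye-loaded CHRM1-CHO cells were exposed 5 min at room temperature before stimulation by acetylcholine added at 50nM. Intracellular calcium was read kinetically on FDSS for 3 min.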
# [19] = molecular target: Muscarinic acetylcholine receptor M1 (Homo sapiens) (UniProt P11229); assay: Cholinergic receptor muscarinic 1 (CHRM1) small molecule agonists, cell-based qHTS assay (AID 1963589); note: nearly all actives have a fitted effect of over 35% in size
# In short: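 Homogeneous fluorescence calcium flux, agonist mode. Human M1-expressing CHO cells; compound dosed at 15 concentrations, three independent runs; signal sampled every 1 sec.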
# [20] = p53 small molecule agonists, cell-based qHTS assay with rat liver microsomes: qHTS cell viability counter screen (AID 1963580); note: nearly all actives have a fitted effect of over 45% in size
# In short: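 Counter screen for cytotoxicity under metabolic activation: rat liver microsomes and NADPH, 0.5 mg/mL final each, added with compounds to p53RE-bla HCT-116 cells; 16 h at 37 C, then ATP luminescence read.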
SMILES,Potency [1],Potency [2],Potency [3],Potency [4],Potency [5],Potency [6],Potency [7],Potency [8],Potency [9],Potency [10],Potency [11],Potency [12],Potency [13],Potency [14],Potency [15],Potency [16],Potency [17],Potency [18],Potency [19],Potency [20]
CC1=C(/C=C/C(C)=C/C=C/C(C)=C/C(=O)O)C(C)(C)CCC1,inactive,68.7 µM (active) and 68.5 µM (active) and 23.7 µM (active),inactive,inactive,inactive,inactive,inactive,inactive,inactive,inactive,inactive,inactive,inactive,inactive,inactive,–,–,–,–,–
O=C1CCCC1,inactive,inactive,inactive,inactive,inactive,inactive,inactive,inactive,inactive,inactive,inactive,inactive,–,inactive,inactive,inactive,inactive,inactive,inactive,–
C=C(C)OC(C)=O,inactive,inactive,inactive,inactive,inactive,inactive,inactive,inactive,inactive,inactive,inactive,inactive,–,inactive,inactive,inactive,inactive,inactive,inactive,–
O=c1ccc2ccccc2o1,inactive,inactive,inactive,inactive,inactive,inactive,inactive,inactive,inactive,inactive,inactive,inactive,inactive,inactive,inactive,–,–,–,–,–
Nc1ncnc2nc[nH]c12,inactive,inactive,inactive,inactive,inactive,inactive,inactive,inactive,inactive,inactive,inactive,inactive,inactive,inactive,inactive,inactive,inactive,inactive,inactive,–
c1ccc(Oc2ccccc2)cc1,inactive,inactive,inactive,inactive,inactive,inactive,inactive,inactive,–,inactive,inactive,inactive,inactive,inactive,inactive,inactive,inactive,inactive,inactive,inactive
CCCCCCCCCCCCS,inactive,inactive,inactive,inactive,inactive,inactive,inactive,inactive,–,inactive,inactive,inactive,inactive,inactive,inactive,inactive,–,inactive,inactive,inactive
CC(C)(Oc1ccc(C2CC2(Cl)Cl)cc1)C(=O)O (stereo not given),inactive,inactive,inactive,inactive,inactive,inactive,inactive,inactive,inactive,inactive,inactive,inactive,inactive,inactive,inactive,–,–,–,–,–
CC(=O)CC/C=C(\C)CCC=C(C)C,inactive,inactive,inactive,inactive,inactive,inactive,inactive,inactive,inactive,–,inactive,–,inactive,inactive,inactive,inactive,inactive,inactive,inactive,–
OCCOCCOCCOCCO,inactive,inactive,inactive,inactive,inactive,inactive,inactive,inactive,inactive,inactive,inactive,inactive,inactive,inactive,inactive,inactive,inactive,–,inactive,–
CN(C)c1ccc(C(=C2C=CC(=[N+](C)C)C=C2)c2ccccc2)cc1,4.33 µM (active) and 6.68 µM (active),1.22 µM (active),inactive,inactive,inactive,inactive,inactive,14.5 µM (active) [middle of 4 runs],4.08 µM (active) and 3.97 µM (active),–,–,inactive,–,–,16.8 µM (active),inactive,inactive,4.72 µM (active) and inactive and 18.3 µM (active),inactive,–
CCCCC(=O)O,inactive,inactive,inactive,inactive,inactive,inactive,inactive,inactive,inactive,inactive,inactive,inactive,inactive,inactive,inactive,inactive,inactive,inactive,inactive,–
O=C(O)c1ccc(C(=O)O)cc1,inactive,inactive,inactive,inactive,inactive,inactive,inactive,inactive,–,inactive,inactive,inactive,inactive,inactive,inactive,inactive,inactive,inactive,inactive,–
Nc1cc(Cl)c(-c2cc(Cl)c(N)cc2Cl)cc1Cl,27.3 µM (active) and 48.6 µM (active),3.06 µM (active) and inactive,inactive,inactive,inactive,inactive,inactive,51.3 µM (active),32.4 µM (active),–,–,inactive,–,inactive,inactive,5.29 µM (active),inactive,inactive,inactive,–
CCc1cccc(C)c1N,inactive,inactive,inactive,inactive,inactive,inactive,inactive,inactive,–,inactive,inactive,inactive,inactive,inactive,inactive,inactive,inactive,inactive,inactive,inactive
O=Cc1ccccc1O,inactive,inactive,inactive,inactive,inactive,inactive,inactive,inactive,inactive,inactive,inactive,inactive,inactive,inactive,inactive,inactive,inactive,inactive,inactive,–
Cc1ccc(N)c(S(=O)(=O)O)c1,inactive,inactive,inactive,inactive,inactive,inactive,inactive,inactive,–,inactive,inactive,inactive,–,inactive,inactive,–,inactive,inactive,inactive,–
NC(=O)c1cccnc1,inactive,inactive,inactive,inactive,inactive,inactive,inactive,inactive,inactive,inactive,inactive,inactive,inactive,inactive,inactive,–,–,–,–,–
COc1cc(C=O)ccc1O,inactive,inactive,inactive,inactive,inactive,inactive,inactive,inactive,inactive,inactive,inactive,inactive,–,inactive,inactive,inactive,inactive,inactive,inactive,–
Cc1ccccc1C(OCCN(C)C)c1ccccc1 (stereo not given),inactive,inactive,inactive,inactive,inactive,inactive,inactive,inactive,–,inactive,inactive,inactive,–,inactive,inactive,–,–,–,–,inactive
Brc1ccc(Oc2ccc(Br)cc2)cc1,inactive,inactive,inactive,inactive,inactive,inactive,inactive,–,inactive,inactive,inactive,inactive,inactive,inactive,inactive,inactive,inactive,inactive,inactive,inactive
C[C@]12C=CC(=O)C=C1CC[C@H]1[C@@H]3C[C@@H](O)[C@](O)(C(=O)CO)[C@@]3(C)C[C@H](O)[C@@]12F,inactive,inactive,inactive,inactive,inactive,inactive,–,inactive,inactive,inactive,inactive,inactive,inactive,inactive,inactive,–,–,–,–,inactive
C=CC(C)(C)C,inactive,inactive,inactive,inactive,inactive,inactive,–,inactive,inactive,inactive,inactive,inactive,inactive,inactive,inactive,inactive,inactive,inactive,inactive,inactive
CCCCCCCCOc1ccc(C(=O)c2ccccc2)c(O)c1,inactive,inactive,inactive,inactive,inactive,inactive,inactive,–,inactive,inactive,inactive,inactive,inactive,inactive,inactive,inactive,inactive,inactive,inactive,inactive
COc1ccc(O)cc1,inactive,inactive,inactive,inactive,inactive,inactive,inactive,–,inactive,inactive,inactive,inactive,inactive,inactive,inactive,inactive,inactive,–,–,inactive
CCCCOCCOCCO,inactive,inactive,inactive,inactive,inactive,inactive,–,inactive,inactive,inactive,inactive,inactive,inactive,inactive,inactive,inactive,inactive,inactive,inactive,inactive
OCc1cccc(Oc2ccccc2)c1,inactive,inactive,inactive,inactive,inactive,inactive,inactive,–,inactive,inactive,inactive,inactive,inactive,inactive,inactive,inactive,inactive,inactive,inactive,inactive
NC(=O)NC(N)=O,inactive,inactive,inactive,inactive,inactive,inactive,–,inactive,inactive,inactive,inactive,inactive,–,inactive,inactive,inactive,inactive,inactive,inactive,inactive
CC(C)[N+](C)(CCOC(=O)C1c2ccccc2Oc2ccccc21)C(C)C,inactive,inactive,inactive,inactive,inactive,inactive,–,inactive,inactive,inactive,inactive,inactive,inactive,inactive,inactive,inactive,inactive,inactive,inactive,inactive
